Measured values published in PubChem BioAssay (EPA / NIEHS).
Results filed as inconclusive are left out. Calls of active or inactive are those of the source. How the source made its calls: active means hit-call score of the fitted dose curve at least 0.9, where 1 is the maximum; inconclusive means response in the unintended direction; inactive means score below 0.9.

Assay: TOX21_p53_BLA_p4_viability: Viability Assessment in the Tox21 HCT-116 p53 Agonism Beta-lactamase Assay, Phase 4 (AID 2283597);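 further: hits lower the luminescence signal meaning cytotoxicity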
Procedure, shortened: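 Cytotoxicity was inferred from loss of CellTiter-Glo luminescence. HCT116 cells had been dosed with compounds after 5 h plating, incubated 16 h at 37C and 5% CO2, and exposed to the CCF4-AM substrate for 2 h.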

SMILES	AC50	outcome
CC[C@@H]([C@H](C)O)n1ncn(-c2ccc(N3CCN(c4ccc(OC[C@@H]5CO[C@@](Cn6cncn6)(c6ccc(F)cc6F)C5)cc4)CC3)cc2)c1=O	18.1 µM (active)	
O=C(O)CCCC/C=C(\c1ccccc1)c1cccnc1		inactive
COc1ccc(CCN(C)CCCC(C#N)(c2cc(OC)c(OC)c(OC)c2)C(C)C)cc1OC (centres undefined)		inactive
CCN(O)CC		inactive
CCOC(=O)c1cccnc1		inactive
CCCCCCCCCCCBr		inactive
CC(C)(C(=O)c1cccnc1)c1cccnc1		inactive
CN1CCN(C2Cc3ccccc3Sc3ccc(Cl)cc32)CC1 (centres undefined)	34.3 µM (active)	
O=S(=O)(O)c1ccc2c(N=Nc3ccc(S(=O)(=O)O)c4ccccc34)c(O)c(S(=O)(=O)O)cc2c1		inactive
CC1(C)S[C@@H]2[C@H](N3C(=O)C(c4ccccc4)NC3(C)C)C(=O)N2[C@H]1C(=O)O (some centres undefined)		inactive
CO[C@@H]1[C@@H](O[C@@H]2O[C@H](C)[C@@H](O[C@H]3C[C@@](C)(O)[C@@H](O)[C@H](C)O3)[C@H](N(C)C)[C@H]2O)[C@@H](CC=O)C[C@@H](C)[C@@H](O[C@@H]2CC[C@H](N(C)C)[C@@H](C)O2)/C=C/C=C/C[C@@H](C)OC(=O)C[C@H]1OC(C)=O		inactive
Cc1nc(C)c(C)nc1C		inactive
C[C@@H]1C[C@H]2[C@@H]3CCC4=CC(=O)C=C[C@]4(C)[C@@]3(Cl)[C@@H](O)C[C@]2(C)[C@@]1(OC(=O)c1ccco1)C(=O)CCl		inactive
CCOC(=O)Cc1ccc(-c2ccccc2)cc1		inactive
COCCOC(=O)C1=C(C)NC(C)=C(C(=O)OC(C)C)C1c1cccc([N+](=O)[O-])c1 (centres undefined)		inactive
OCC(S)CS (centres undefined)		inactive
CCCCCCC		inactive
CCCCC(=O)OCC(=O)[C@H]1[C@H](C)C[C@H]2[C@@H]3C[C@H](F)C4=CC(=O)C=C[C@]4(C)[C@@]3(F)[C@@H](O)C[C@@]21C		inactive
CC(CCl)OC(C)CCl (centres undefined)		inactive
OC(CCN1CCCCC1)(c1ccccc1)C1CC2C=CC1C2 (centres undefined)		inactive

SMILES	AC50	outcome
Cc1nc2ccccn2c(=O)c1CCN1CCC(C(=O)c2ccc(F)cc2)CC1		inactive
CC(C)(C)NCC(O)COc1ccc(NC(=O)NC2CCCCC2)cc1 (centres undefined)		inactive
NS(=O)(=O)c1cc(C2(O)NC(=O)c3ccccc32)ccc1Cl (centres undefined)		inactive
CCC(=O)OCC(=O)[C@@]1(OC(=O)CC)[C@H](C)C[C@H]2[C@@H]3CCC4=CC(=O)C=C[C@]4(C)[C@@]3(F)[C@@H](O)C[C@@]21C		inactive
C[C@]12CCC(=O)C=C1C=C[C@@H]1[C@@H]2CC[C@@]2(C)[C@H]1CC[C@@]21CCC(=O)O1		inactive
C=C1CC2C3CCC4=CC(=O)C=C[C@]4(C)[C@@]3(F)[C@@H](O)C[C@]2(C)[C@@]1(O)C(=O)COC(C)=O (some centres undefined)		inactive
Cc1c(C)c2c(c(C)c1OC(=O)CCC(=O)OCCO)CCC(C)(CCCC(C)CCCC(C)CCCC(C)C)O2 (centres undefined)	34.6 µM (active)	
CC(=O)c1ccc2c(c1)N(CCCN1CCN(CCO)CC1)c1ccccc1S2	31.6 µM (active)	
CC(C(=O)O)c1ccc(N2Cc3ccccc3C2=O)cc1 (centres undefined)		inactive
C[C@H](CCC(=O)O)[C@H]1CC[C@H]2[C@@H]3[C@H](O)C[C@@H]4C[C@H](O)CC[C@]4(C)[C@H]3C[C@H](O)[C@]12C		inactive
CCCCCCCCCCCCCC[N+](C)(C)Cc1ccccc1	27.9 µM (active)	
CC(=NO)C(C)=NO		inactive
CCCC(=O)CC		inactive
Nc1ccc(NC(=O)c2ccc(N)cc2)cc1		inactive
CC(=O)OCC(=O)[C@@]1(OC(C)=O)[C@@H](C)C[C@H]2[C@@H]3C[C@H](F)C4=CC(=O)C=C[C@]4(C)[C@@]3(F)[C@@H](O)C[C@@]21C		inactive
CC1CCCNC1 (centres undefined)		inactive
CC(C)[N+](C)(C)CC(O)COc1cccc2ccccc12 (centres undefined)		inactive
CC(=O)c1ccc2c(c1)N(CCCN1CCC(CCO)CC1)c1ccccc1S2		inactive
O=P(O)(O)CP(=O)(O)O		inactive
